Measurements as given in PubChem BioAssay (NCATS).
Results filed as inconclusive are left out. Active and inactive are the calls of the source. Calls come from the whole dose curve; as a rule, active = well fitted inhibition curve with a large enough effect; inconclusive = small, poorly fitted or top-dose-only effect; inactive = flat fitted curve, though single readings scatter.

Experiment: Cytometry Cell-Based qHTS for Inhibitors of the mTORC1 Signaling Pathway in MEF cells (AID 2668);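 for activity change, negative = inhibition: Tsc2-/- p53-/- mouse embryonic fibroblasts stably re-expressing wild-type Tsc2; percent cells positive for phospho-rpS6 Ser235/236 relative to propidium iodide stain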
Details: mTORC1 pathway readout; series mostly up to 38.3 µM; activity change, negative = inhibition: at the top concentration
From the text: NIH Molecular Libraries Probe Production Centers Network [MLPCN]
NIH Chemical Genomics Center [NCGC]
Assay Submitter (PI): Blenis, John; Hoffman, Greg; Harvard University
NCGC Assay Overview: The mammalian target of rapamycin (mTOR) is an intracellular serine/threonine kinase Aberrant regulation of mTOR signaling plays a causative role in a number of human diseases, including cancer, benign tumors such as lymphangioleiomyomatosis (LAM) and Tuberous Sclerosis Complex (TSC), and metabolic diseases such as diabetes and obesity. This project aims to identify inhibitors of ribosomal protein S6 (rpS6) phosphorylation. The phosphorylation of rpS6 is a key event downstream of mTOR activation. The assay uses a phospho-specific antibody of phospho-rpS6 to detect inhibitors of mTOR activation. Mutations in the Tsc1 and Tsc2 genes are the underlying genetic lesions responsible for TSC, causing constitutive activation of the mTORC1 pathway and leading to profound effects on cell metabolism. Aberrant metabolism in cancer has recently received significant attention as a target to develop therapeutic agents in the treatment of cancer.1 As Tsc2-/- cells have lost the ability to respond to energy and growth factor deprivation, these cells are unable to properly down regulate cellular biosynthetic processes in response to metabolic stress, and are thus extremely sensitive to glucose deprivation-induced death.2 A central goal of this project is to explore the unique cell survival and metabolic properties of cells with Tsc1 or Tsc2 by screening for compounds that selectively target the Tsc2-/- MEFs by screening both Tsc2-/- and WT MEF cell lines. We hope to better understand these aspects of TSC physiology in order to exploit them for therapeutic benefit.
NCGC Acumen Assay Protocol:
For quantitative high throughput analysis of mTORC1 signaling, we developed a cell-based assay for immuno-fluorescence based detection of rpS6 phosphorylation on the Acumen Explorer that will be used a platform for the primary small molecule screen. Mouse embryonic fibroblasts (MEFs) are cultured in 1536-well plates using DMEM + 10% FBS. Twenty-four hrs after plating, test compounds (solubilized in DMSO) are delivered and incubated with the cells for 24 hrs at 37 degree Celsius. Following the incubation, media with compound is aspirated and the cells are fixed in 4% paraformaldehyde (PFA) containing PBS + 0.2% TX-100. Next, PFA is aspirated, cells are washed two times with PBS plus 0.2% TX-100 and the cells are blocked for 1 hr at room temperature (blocking buffer: LiCOR Blocking Buffer plus 0.2% TX-100). This is followed by aspiration and staining with Alexa-488 conjugated-phospho-rpS6 Ser235/236 antibody for 2 hours at room temperature (Cell Signaling Technology # 4803, 1:50 dilution in blocking buffer). Cells are washed two times with PBS plus 0.2% TX-100, and stained with 10 uM propidium iodide (PI) for 20-25 minutes for cell number measurement (1:500 dilution of Hoescht staining is also added for IN Cell imaging). The plates are scanned on the Acumen Explorer laser scanning instrument (TTP Labtech) using the 488nm laser for simultaneous excitation of the Alexa-488 and PI. The fluorescence emission from the Alexa-488 conjugated rpS6 phospho-235/236 antibody staining is selected using a […] band pass filter. Fluorescence emission from the PI stain is selected using a 575-640 nm band pass filter. The normalized phospho-S6 staining is calculated as the ratio of the integrated Alexa 488 intensity divided by the integrated PI intensity for the single concentration rapamycin control (7.5 nM) and DMSO columns. […] Inhibition of the pathway is defined based on the normalized phospho-S6 intensity in rapamycin treated cells. […]
Potency is the fitted concentration of half-maximal effect.

| SMILES | activity change, negative = inhibition | Potency |
| --- | --- | --- |
| C[C@H](Cc1ccccc1)Nc1ncnc2c1ncn2[C@@H]1O[C@H](CO)[C@@H](O)[C@H]1O | -8.52% (inactive) | – |
| C1CCC(N=C(NC23CC4CC(CC(C4)C2)C3)N2CCOCC2)CC1 | -29.9% (inactive) | – |
| O=C1c2ccccc2C(=O)c2c(NCCc3ccc(O)cc3)ccc(NCCc3ccc(O)cc3)c21 | – | 4.65 µM (active) |
| CN1C2CCCC1CC(NC(=O)c1nn(C)c3ccccc13)C2 (stereo not given) | 11.9% (inactive) | – |
| CC[N+](CC)(CC)CC | -5.33% (inactive) | – |
| Nc1c(S(=O)(=O)O)cc(Nc2ccc(Nc3nc(Cl)nc(Nc4ccc(S(=O)(=O)O)cc4)n3)c(S(=O)(=O)O)c2)c2c1C(=O)c1ccccc1C2=O | 9.57% (inactive) | – |
| Cc1cccc(/C=C/c2ccccc2)n1 | 9.57% (inactive) | – |
| N.N.O=C(O)C1(C(=O)O)CCC1.[Pt+2] | 1.43% (inactive) | – |
| CCc1ccc(/C=C2/SC(=S)NC2=O)cc1 | -1.15% (inactive) | – |
| N#C/C(=C\c1ccc(O)c(O)c1)C(=O)Nc1ccccc1 | -14.1% (inactive) | – |
